PubChem BioAssay (NCATS)
Results filed as inconclusive are left out. Calls of active or inactive are those of the source. Calls come from the whole dose curve; as a rule, active = well fitted curve in the direction sought with a large enough effect; inconclusive = small, poorly fitted or top-dose-only effect, or another doubt; inactive = no such curve, though single readings can be large; an effect the other way counts as inactive or inconclusive.

Columns and labels:
MCC-13 = assay: qHTS assay to identify novel small-molecules to repurpose for Merkel cell carcinoma treatment (AID 1296009); settings: MCC and control cell lines, CellTiter-Glo viability, 72 h; series mostly up to 46 µM; note: nearly all actives have a fitted effect of over 60% in size
Summary of the method: (§1)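 72 hr, 37 degree celsius; NPC 8-pt / MIPE 11-pt dose response; compound pinned in DMSO; CellTiter-Glo, 10 min RT, luminescence; normalized to no-cell and DMSO controls.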

MCC-26 = assay: as above; settings: MCC and control cell lines, CellTiter-Glo viability, 72 h; series mostly up to 46 µM
Summary of the method: as §1

MKL-1 = assay: as above; settings: MCC and control cell lines, CellTiter-Glo viability, 72 h; series mostly up to 46 µM
Summary of the method: as §1

MKL-2 = assay: as above; settings: MCC and control cell lines, CellTiter-Glo viability, 72 h; series mostly up to 46 µM
Summary of the method: as §1

NIH3T3 = assay: as above; settings: MCC and control cell lines, CellTiter-Glo viability, 72 h; at 44.8 µM (top of the series) unless noted
Summary of the method: as §1

UISO = assay: as above; settings: MCC and control cell lines, CellTiter-Glo viability, 72 h; series mostly up to 46 µM
Summary of the method: as §1

WaGa = assay: as above; settings: MCC and control cell lines, CellTiter-Glo viability, 72 h; series mostly up to 46 µM
Summary of the method: as §1

C33A = assay: Primary qHTS to identify gynecologic anti-cancer compounds using libraries of approved drugs and bioactive compounds (AID 1345084); settings: Gynecologic cancer cell panel viability, ATPlite luminescence, 48 h; series mostly up to 57.5 µM; note: nearly all actives have a fitted effect of over 55% in size
Summary of the method: (§2)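 Cytotoxicity screen measuring ATP content by luciferase luminescence. Each compound is applied at five concentrations for 48 h at 37 C with 5% CO2.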

CAOV3 = assay: as above; settings: Gynecologic cancer cell panel viability, ATPlite luminescence, 48 h; series mostly up to 57.5 µM
Summary of the method: as §2

CASKI = assay: as above; settings: Gynecologic cancer cell panel viability, ATPlite luminescence, 48 h; series mostly up to 57.5 µM
Summary of the method: as §2

Es-2 = assay: as above; settings: Gynecologic cancer cell panel viability, ATPlite luminescence, 48 h; series mostly up to 57.5 µM
Summary of the method: as §2

HeLa = assay: as above; settings: Gynecologic cancer cell panel viability, ATPlite luminescence, 48 h; series mostly up to 57.5 µM
Summary of the method: as §2

Hek293T = assay: as above; settings: Gynecologic cancer cell panel viability, ATPlite luminescence, 48 h, control line for the selectivity index; series mostly up to 57.5 µM
Summary of the method: as §2

JEG-3 = assay: as above; settings: Gynecologic cancer cell panel viability, ATPlite luminescence, 48 h; series mostly up to 57.5 µM
Summary of the method: as §2

OV90 = assay: as above; settings: Gynecologic cancer cell panel viability, ATPlite luminescence, 48 h; series mostly up to 57.5 µM
Summary of the method: as §2

PA-1 = assay: as above; settings: Gynecologic cancer cell panel viability, ATPlite luminescence, 48 h; series mostly up to 57.5 µM
Summary of the method: as §2

SKOV3 = assay: as above; settings: Gynecologic cancer cell panel viability, ATPlite luminescence, 48 h; series mostly up to 57.5 µM
Summary of the method: as §2

Tov-21-G = assay: as above; settings: Gynecologic cancer cell panel viability, ATPlite luminescence, 48 h; series mostly up to 57.5 µM
Summary of the method: as §2

Tov112D = assay: as above; settings: Gynecologic cancer cell panel viability, ATPlite luminescence, 48 h; series mostly up to 57.5 µM
Summary of the method: as §2

[1] = Drug repurposing screens with cells derived from glioblastoma tumor samples (AID 1345199); settings: GBM patient neurospheres viability, ATP luminescence, 48 h; note: nearly all actives have a fitted effect of over 40% in size
Summary of the method: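 Four patient lines of CD133+ GBM neurospheres were screened at several concentrations; hits were retested in those lines plus three slower-growing GBM lines, using 48-hour treatment and ATP-based viability.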

[2] = at 45.9 µM (top of the series), tumour line B
[3] = at 45.9 µM (top of the series), tumour line D
% is set by controls: 0 for no effect and ±100 for the full control effect.

c1ccc(N2CCNCC2)cc1
inactive: outcome (MCC-13) | Potency (MCC-26) | Potency (MKL-1) | Potency (MKL-2) | outcome (NIH3T3) | Potency (UISO) | Potency (WaGa) | Potency (C33A) | outcome (CAOV3) | outcome (CASKI) | Potency (Es-2) | Potency (HeLa) | outcome (Hek293T) | outcome (JEG-3) | Potency (OV90) | Potency (PA-1) | outcome (SKOV3) | Potency (Tov-21-G) | Potency (Tov112D)

[N-]=[N+]=CC(=O)OC[C@H](N)C(=O)O
inactive: outcome (MCC-13) | Potency (MCC-26) | Potency (MKL-1) | Potency (MKL-2) | Potency (UISO) | Potency (WaGa) | Potency (C33A) | outcome (CAOV3) | outcome (CASKI) | Potency (Es-2) | Potency (HeLa) | outcome (Hek293T) | outcome (JEG-3) | Potency (OV90) | Potency (PA-1) | outcome (SKOV3) | Potency (Tov-21-G) | Potency (Tov112D) | activity, negative = cell killing [1, 2] -23.8% | activity, negative = cell killing [1, 3] -9.43% | activity, negative = cell killing ([1]; at 46 µM (top of the series), tumour line A) -24.5%

O=C1c2ccccc2C(=O)c2ccccc21
inactive: outcome (MCC-13) | Potency (MCC-26) | Potency (MKL-1) | Potency (MKL-2) | Potency (UISO) | Potency (WaGa) | Potency (C33A) | outcome (CAOV3) | outcome (CASKI) | Potency (Es-2) | Potency (HeLa) | outcome (Hek293T) | outcome (JEG-3) | Potency (OV90) | Potency (PA-1) | outcome (SKOV3) | Potency (Tov-21-G) | Potency (Tov112D) | activity, negative = cell killing [1, 2] 4.04% | activity, negative = cell killing [1, 3] -17.8%

O=P1(N(CCCl)CCCl)NCCCO1 (stereo not given)
inactive: outcome (MCC-13) | Potency (MCC-26) | Potency (MKL-1) | Potency (MKL-2) | Potency (UISO) | Potency (WaGa) | Potency (C33A) | outcome (CAOV3) | outcome (CASKI) | Potency (Es-2) | Potency (HeLa) | outcome (Hek293T) | outcome (JEG-3) | Potency (OV90) | Potency (PA-1) | Potency (Tov-21-G) | Potency (Tov112D) | activity, negative = cell killing [1, 2] -0.921% | activity, negative = cell killing [1, 3] 1.42%

CNC(C)(C)Cc1ccccc1
inactive: outcome (MCC-13) | Potency (MCC-26) | Potency (MKL-1) | Potency (MKL-2) | Potency (UISO) | Potency (WaGa) | Potency (C33A) | outcome (CAOV3) | outcome (CASKI) | Potency (Es-2) | Potency (HeLa) | outcome (Hek293T) | outcome (JEG-3) | Potency (OV90) | Potency (PA-1) | outcome (SKOV3) | Potency (Tov-21-G) | Potency (Tov112D) | activity, negative = cell killing ([1]; at 21.2 µM (top of the series), tumour line B) -7.53% | activity, negative = cell killing ([1]; at 21.2 µM (top of the series), tumour line D) -8.31% | activity, negative = cell killing ([1]; at 21.3 µM (top of the series), tumour line A) -29.6%

CC(C)N(CCC(C(N)=O)(c1ccccc1)c1ccccn1)C(C)C (stereo not given)
inactive: outcome (MCC-13) | Potency (MCC-26) | Potency (MKL-1) | Potency (MKL-2) | Potency (UISO) | Potency (WaGa) | Potency (C33A) | outcome (CAOV3) | outcome (CASKI) | Potency (Es-2) | Potency (HeLa) | outcome (Hek293T) | outcome (JEG-3) | Potency (OV90) | Potency (PA-1) | outcome (SKOV3) | Potency (Tov-21-G) | Potency (Tov112D) | activity, negative = cell killing [1, 2] -20.9% | activity, negative = cell killing [1, 3] 4.58%

O=C(O)CCCc1ccc(N(CCCl)CCCl)cc1
inactive: outcome (MCC-13) | Potency (MCC-26) | Potency (MKL-1) | Potency (MKL-2) | Potency (UISO) | Potency (WaGa) | Potency (C33A) | outcome (CAOV3) | outcome (CASKI) | Potency (Es-2) | Potency (HeLa) | outcome (Hek293T) | outcome (JEG-3) | Potency (OV90) | Potency (PA-1) | outcome (SKOV3) | Potency (Tov-21-G) | Potency (Tov112D) | activity, negative = cell killing [1, 2] -11.3% | activity, negative = cell killing [1, 3] -13.2%
